About 1,100 (0.31%) of roughly 350,000 compounds were called active. Many of the other results were omitted from the sample, so actives are more common in it than they were. Unmarked numbers belong to inactive results. Rule as the data show it: active = activation above about 50%; inactive = the rest.
Each compound was assayed against Endoribonuclease toxin MazF (Escherichia coli (strain K12)) (UniProt P0AE70) (assay: activators of E. coli MazEF toxin-antitoxin RNase, primary screen, biochemical, fluorescence, uHTS (AID 504720)). Conditions: FAM/BHQ RNA-DNA oligo cleavage fluorescence, 5 h, at 20 µM, stronger effect = higher value.
Sequence of Endoribonuclease toxin MazF (Escherichia coli (strain K12)) (P0AE70 whole entry, looked up): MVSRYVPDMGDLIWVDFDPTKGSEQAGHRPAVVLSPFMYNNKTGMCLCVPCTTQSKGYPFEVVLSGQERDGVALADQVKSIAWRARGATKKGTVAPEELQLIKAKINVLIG

Row | SMILES | activation
1 | O=C1N[C@H](Cc2c[nH]c3ccccc23)COC(=O)[C@H](Cc2ccc(F)cc2)C/C=C\C[C@H]1CC(=O)N(CCO)Cc1ccccc1 | -14.8%
2 | O=C(NC(=S)Nc1cc(C(F)(F)F)ccc1N1CCOCC1)c1ccc(-c2cccc(Cl)c2)o1 | -2.26%
3 | CC(C)NC(=O)C(=O)NCCCOC(C)C | 15.5%
4 | COc1ccc(N=Nc2c(-c3ccc(OC)cc3)[nH]oc2=O)cc1 | 61.5% (active)
5 | CCN(CC)S(=O)(=O)c1cc([N+](=O)[O-])ccc1N=Nc1c(O)n(C)c2ccccc12 | 142% (active)
6 | CC(C)N(C(=O)COC(=O)c1ccccc1C(=O)N1CCN(c2ccc(F)cc2)CC1)C(C)C | 5.64%
7 | COc1ccc(CCNC(=O)c2nnc(CS(=O)(=O)c3ccccc3)o2)cc1OC | 6.35%
8 | CCC(=O)CC(c1ccc([N+](=O)[O-])cc1)c1c(O)c2ccccc2oc1=O (stereo not drawn) | 1%
9 | CN1OC[C@@H]2CN[C@H](c3ccc(-c4ccccc4)cc3)C[C@@H]21 | 8.87%
10 | CCCCN=C1C([N+](=O)[O-])=CC=C2C1=NC1(CCCCC1)N2O | 8.1%
11 | CCOc1ccccc1N1CCN(C(=O)c2ccc3[nH]c(C)c(C)c3c2)CC1 | 9.45%
12 | CCOC(=O)N1CCN(C(=O)CN(C2CCCCC2)S(C)(=O)=O)CC1 | -5%
13 | O=C1/C(=C/c2coc3ccc(O)cc3c2=O)SC(=S)N1c1ccccc1 | -53.2%
14 | O=C(c1ccc(Cl)cc1)N1N=C(c2ccccn2)CC1(O)C(F)(F)F (stereo not drawn) | 7.8%
15 | C/C(=N\NC(=O)COc1c(C)cccc1C)c1cccs1 | -0.53%
16 | CC(C)CCNC(=O)c1ccc2c(Cl)c3c(nc2c1)CCC3 | 0.61%
17 | CN1C(=O)C(CC(N)=O)N(NC(=O)c2ccc(Cl)cc2)C1=S (stereo not drawn) | -6.03%
18 | CC(=O)NC(C)(C)C1CC=C(C)/C(=N\O)C1 (stereo not drawn) | 6.07%
19 | CCOCCN(C=O)c1cccc(OC)c1 | 4.02%

Row | SMILES | activation
20 | c1ccc(-c2cn3c(n2)CCc2ccc4cccnc4c2-3)cc1 | 4.41%
21 | Cc1scc(C(=O)NNC(=S)NCC(C)C)c1C | 5.32%
22 | CCOCCOC(=O)C1=C(C)N(C)C(=O)NC1c1ccccc1F (stereo not drawn) | 7.27%
23 | CCCCCCCC(=O)NC(Nc1ccccc1OC)C(Cl)(Cl)Cl (stereo not drawn) | -13.4%
24 | CSc1ccccc1C(=O)OCC(=O)N1CCN(C(C)=O)CC1 | 1.11%
25 | Cc1ccccc1Nc1c([N+](=O)[O-])ccc2nonc12 | -7.83%
26 | O=C(Nc1ccc2oc(-c3ccc4ccccc4c3)nc2c1)c1cccs1 | 57.7% (active)
27 | O=c1cc(CN2CCN(c3cccc(Cl)c3)CC2)c2cc3c(cc2o1)CCCC3 | -4.83%
28 | Cc1ccccc1CSc1nnc(-c2cccnc2)n1N | -17.4%
29 | CC(C)(C)N(Cc1ccccc1)C(=O)COC(=O)CCc1c[nH]c2ccccc12 | 5.36%
30 | CCO/C=C1\C(=O)N(c2ccc(OCC)cc2)C(=O)c2ccccc21 | 5.56%
31 | CC(C)Cn1c(CCC(=O)O)ccc1-c1cccs1 | -11.1%
32 | O=C1NC(=O)N(c2ccc(F)cc2)C(=O)/C1=C/c1ccc2c(c1)CCCN2Cc1ccccc1 | 50.1% (active)
33 | Oc1ccc(N2CCN(C(=S)NCc3ccccc3)CC2)cc1 | -1.54%
34 | Cc1cc(NC(=O)CSc2nc(C(C)C)nc3sc4c(c23)CCC(C)C4)no1 (stereo not drawn) | 2.72%
35 | CC(C(=O)NC1CCS(=O)(=O)C1)N1C(=O)/C(=C/c2ccc(Cl)cc2)SC1=S (stereo not drawn) | 0.406%
36 | O=S(=O)(c1cnccc1N1CCN(/N=C/c2ccc(Br)cc2)CC1)N1CCCCC1 | -7.86%
37 | Nc1c(C(=O)c2cccs2)sc2nsc(SCCN3CCCCC3)c12 | 790% (active)
38 | CCSc1ccccc1C(=O)NCc1ccc(OC)cc1 | 2.86%
